In PubChem BioAssay (NCATS):
Inconclusive results are not listed. The source made the active and inactive calls. Calls follow the shape of the dose curve; as a rule, active = well fitted inhibition curve with a large enough effect; inconclusive = small, poorly fitted or top-dose-only effect; inactive = no such curve, though single readings can be large or run the other way.

test: qHTS Screen of the MIPE 4.0 Collection Against Ewings Sarcoma (TC71) (AID 1259253); conditions: TC71 Ewing sarcoma viability, CellTiter-Glo, 48 h; series mostly up to 45.8 µM; also: nearly all actives have a fitted effect of over 40% in size
Excerpt: There is a large unmet medical need for treatments for Ewing sarcoma, a pediatric sarcoma. We sought to identify compounds that inhibited Ewing sarcoma cells in vitro with the goal to then test promising drugs in two drug combinations in vitro to look for synergistic drug combinations. Promising combinations would then proceed to additional validation, including in vivo testing.
Using the NCATS developed oncology compound library called the Mechanism of Interrogation Plate (MIPE), four Ewing sarcoma cell lines were evaluated (TC32, TC71, RDES, EW8). Compounds, in a 12-point titration series, were incubated with cells for 48 hours and the read out was cell viability (CellTiter-Glo from Promega). These initial experiments were used to select appropriate concentrations of each single agent for subsequent two-drug matrix combinations such that the concentrations in the matrices would span both activity and non-activity.
Cells, in the log phase of growth, were seeded in 5 uL of RPMI plus 5% FBS, […] L-glutamine, 100 U/ml penicillin and 100 ug/ml streptomycin into 1536-well solid-bottom white tissue culture treated Greiner Bio One Plates (789173-F) using a MultiDrop Combi (Thermofisher Scientific) dispenser and a small sterile cassette. One column was media alone to be used as a :"no cells" control. The plates were then covered with sterilized stainless steel gasketed lids from Kalypsys. After allowing cells to attach for 4 hours, 23 nL of test compound or control (negative control DMSO and positive control 9.2 uM Bortezomib-final) were added from a 1536-well polypropylene compound source plate to each well using a 1536 head pin tool from Kalypsys. Cells were then incubated for 48 hours at 37C, 95% relative humidity and 5% CO2. After 48 hours, plates were removed from the incubator and 3 uL of CellTiter-Glo (Promega) was added using an Aurora Flying Reagent Dispenser Bioraptor. Plates were incubated at room temperature for 10 minutes prior to reading the luminescence on the Viewlux (PerkinElmer). The relative luciferase units are used to calculate the percent activity using the activity of DMSO in the cells and no cells columns for normalization of no inhibition and full inhibition respectively.
Potency is read from the fitted curve at half-maximal effect.

SMILES	Potency
Cc1ccc(NC(=O)c2cccc(N(C)C)c2)cc1NC(=O)c1ccc(O)cc1	0.526 µM (active)
COc1c(C)c2c(c(O)c1CC=C(C)CCC(=O)OCCN1CCOCC1)C(=O)OC2	1.48 µM (active)
C[C@]12C=CC(=O)C=C1CC[C@@H]1[C@@H]2[C@@H](O)C[C@@]2(C)[C@@H]1CC[C@]2(O)C(=O)CO	inactive
C=C1[C@H](n2cnc3c(=O)[nH]c(N)nc32)C[C@H](O)[C@H]1CO	14.8 µM (active)
CN(C)CCN(C)C(=O)c1ccc(NC(=O)Nc2ccc(-c3nc(N4CCOCC4)c4ccn(CC(F)(F)F)c4n3)cc2)cc1	0.0743 µM (active)
NCc1c[nH]c(=S)n1[C@H]1CCc2c(F)cc(F)cc2C1	20.9 µM (active)
C[C@@H]1C[C@H]2[C@@H]3CCC4=CC(=O)C=C[C@]4(C)[C@@]3(F)[C@@H](O)C[C@]2(C)[C@@]1(O)C(=O)CO	inactive
Cc1ccc(S(=O)(=O)Nc2nc3ccccc3nc2Nc2ccc3nsnc3c2)cc1	12.9 µM (active)
O=C(O)Cc1cccc(OCCCN(Cc2cccc(C(F)(F)F)c2Cl)CC(c2ccccc2)c2ccccc2)c1	20.9 µM (active)
C[C@@H](O)[C@H]1C(=O)N2C(C(=O)OCOC(=O)C(C)(C)C)=C(SC3CN(C4=NCCS4)C3)[C@H](C)[C@H]12	inactive
NC1(C(=O)N[C@@H](CCO)c2ccc(Cl)cc2)CCN(c2ncnc3[nH]ccc23)CC1	16.6 µM (active)
N[C@@H](CC(=O)N1CCn2c(nnc2C(F)(F)F)C1)Cc1cc(F)c(F)cc1F	16.6 µM (active)
O=C1CCCC(=O)C1C(=O)c1ccc(C(F)(F)F)cc1[N+](=O)[O-]	23.5 µM (active)
CCOC(=O)c1c(CSc2ccccc2)n(C)c2cc(Br)c(O)c(CN(C)C)c12	16.6 µM (active)
NS(=O)(=O)c1ccc(Nc2nc(OCC3CCCCC3)c3[nH]cnc3n2)cc1	14.8 µM (active)
CCCCC(C=O)NC(=O)C(CC(C)C)NC(=O)OCc1ccccc1 (stereo not given)	inactive
NCC1CCC(C(=O)O)CC1 (stereo not given)	9.35 µM (active)
CN(C(Cc1ccc(OS(=O)(=O)c2cccc3cnccc23)cc1)C(=O)N1CCN(c2ccccc2)CC1)S(=O)(=O)c1cccc2cnccc12 (stereo not given)	18.7 µM (active)
CC(C)(O)CC(=O)NCCn1ccc2ncnc(Nc3ccc(Oc4cccc(C(F)(F)F)c4)c(Cl)c3)c21	26.4 µM (active)
CN(C)CCN(Cc1ccc(Cl)cc1)c1ccccn1	20.9 µM (active)

SMILES	Potency
CCNC(=O)c1noc(-c2cc(C(C)C)c(O)cc2O)c1-c1ccc(CN2CCOCC2)cc1	0.118 µM (active)
O=C1Nc2ccc(I)cc2C1=Cc1cc(Br)c(O)c(Br)c1	18.7 µM (active)
CC[C@H](C=C[C@@H](C)[C@H]1CC[C@H]2[C@@H]3CC=C4C[C@@H](O)CC[C@]4(C)[C@@H]3CC[C@]12C)C(C)C	inactive
CC(C)CN(C[C@@H](O)[C@H](Cc1ccccc1)NC(=O)O[C@H]1CO[C@H]2OCC[C@H]21)S(=O)(=O)c1ccc(N)cc1	3.72 µM (active)
C[C@@H]1O[C@@H](O[C@H]2CC[C@@]3(C)[C@H](CC[C@@H]4[C@H]3C[C@@H](O)[C@]3(C)[C@@H](C5=CC(=O)OC5)CC[C@]43O)C2)C[C@H](O)[C@@H]1O[C@H]1C[C@H](O)[C@H](O[C@H]2C[C@H](O)[C@@H](O)[C@@H](C)O2)[C@H](C)O1 (stereo in doubt)	0.241 µM (active)
OC[C@H]1O[C@@H](O[C@H]2[C@@H](O)[C@@](O)(CO)O[C@@H]2CO)[C@H](O)[C@@H](O)[C@@H]1O	inactive
CC(=O)OCC(=O)[C@@]12OC(C)(C)O[C@H]1C[C@H]1[C@@H]3C[C@H](F)C4=CC(=O)C=C[C@]4(C)[C@@]3(F)[C@@H](O)C[C@@]12C	inactive
CC(C)N(CCCNC(=O)Nc1ccc(C(C)(C)C)cc1)C[C@H]1O[C@@H](n2cc(Br)c3c(N)ncnc32)[C@H](O)[C@H]1O	18.7 µM (active)
Cc1c(-c2cccc3c(CCCOc4cccc5ccccc45)c(C(=O)O)n(Cc4cccnc4)c23)c(COc2ccc(N3CCN([S+](=O)([O-])N(C)C)CC3)cc2)nn1C	20.9 µM (active)
COc1cc2ncn(-c3cc(OCc4ccccc4S(C)(=O)=O)c(C#N)s3)c2cc1OC	3.32 µM (active)
Cc1nn(Cc2ccccc2Cl)c(C)c1CN(C)CC(O)COc1ccc(Cl)cc1 (stereo not given)	23.5 µM (active)
COC1CCC(C(=O)c2ccc3nc4c(cc3c2)CCCO4)CC1 (stereo not given)	16.6 µM (active)
COc1cc([C@@H]2c3cc4c(cc3[C@@H](O[C@@H]3O[C@@H]5CO[C@@H](C)O[C@@H]5[C@H](O)[C@@H]3O)[C@H]3COC(=O)[C@H]23)OCO4)cc(OC)c1O	0.59 µM (active)
COc1cc2c(cc1Cc1cccc(Cl)c1F)c(=O)c(C(=O)O)cn2[C@H](CO)C(C)C	20.9 µM (active)
C[C@H]1[C@H](O)O[C@@H]2O[C@@]3(C)CC[C@@H]4[C@H](C)CC[C@@H]1[C@@]24OO3	1.48 µM (active)
CC(=O)O[C@]1(C(C)=O)CC[C@H]2[C@@H]3C=C(Cl)C4=CC(=O)[C@@H]5C[C@H]5[C@]4(C)[C@@H]3CC[C@@]21C	13.2 µM (active)
CN(C)CC[C@H](CSc1ccccc1)Nc1ccc(S(=O)(=O)NC(=O)c2ccc(N3CCN(Cc4ccccc4-c4ccc(Cl)cc4)CC3)cc2)cc1[N+](=O)[O-]	16.6 µM (active)
CC[C@H](NC(=O)[C@H](C)NC)C(=O)N1C[C@@H](O)C[C@H]1Cc1c(-c2[nH]c3cc(F)ccc3c2C[C@H]2C[C@H](O)CN2C(=O)[C@H](CC)NC(=O)[C@H](C)NC)[nH]c2cc(F)ccc12	inactive
Cc1nc(NC(=O)N2CCC[C@@H]2C(N)=O)sc1-c1csc(C(C)(C)C)n1	6.62 µM (active)
C[C@]12CCC3=C4CCC(=O)C=C4CC[C@@H]3[C@H]1CC[C@@]2(O)CC#N	inactive
